{"source": "PubChem BioAssay", "note": "Values without a mark were called inactive. The source made the active and inactive calls. Unless noted, no rule for the calls is given here."}
{"assay": "phospholipid biosynthesis inhibitors in animal cells, primary screen, cell-based, LOPAC library, screen 4 (AID 1347384)", "details": "phospholipid biosynthesis inhibition screen, at 10 µM"}
{"compound": "CCCC(=O)NCCc1c2n(c3ccc(OC)cc13)CCCc1ccccc1-2", "outcome": "inactive"}
{"compound": "Cn1ccnc1", "outcome": "inactive"}
{"compound": "Nn1nnc2ccccc21", "outcome": "inactive"}
{"compound": "CCCn1c(=O)c2[nH]c(-c3ccc(S(=O)(=O)O)cc3)nc2n(CCC)c1=O", "outcome": "inactive"}
{"compound": "C[C@H](O)C(=O)C1=Nc2c(nc(N)[nH]c2=O)NC1", "outcome": "inactive"}
{"compound": "NC1(C(=O)O)CCc2cc(C(=O)O)ccc21", "note": "(stereo not given)", "outcome": "inactive"}
{"compound": "Nc1nc(Cl)nc2c1ncn2[C@@H]1O[C@H](CO)[C@H](O)C1O", "note": "(stereo not given in full)", "outcome": "inactive"}
{"compound": "N[C@H](C(=O)O)[C@H](O)C(=O)O", "outcome": "inactive"}
{"compound": "C=C1C(=O)O[C@@H]2[C@H]3O[C@]3(C)CCC=C(C)CC[C@@H]12", "outcome": "inactive"}
{"compound": "C[C@@H]1C(=O)NC2=Nc3cccc(Cl)c3CN21", "outcome": "inactive"}
{"compound": "CCNC(=O)[C@H]1O[C@@H](n2cnc3c(N)nc(NCCc4ccc(CCC(=O)O)cc4)nc32)C(O)[C@H]1O", "note": "(stereo not given in full)", "outcome": "inactive"}
{"compound": "Cc1nc(N=Nc2ccc(S(=O)(=O)O)cc2S(=O)(=O)O)c(COP(=O)(O)O)c(C=O)c1O", "outcome": "inactive"}
{"compound": "O=C(Nc1cccc(C(=O)Nc2ccc(S(=O)(=O)O)c3cc(S(=O)(=O)O)cc(S(=O)(=O)O)c23)c1)Nc1cccc(C(=O)Nc2ccc(S(=O)(=O)O)c3cc(S(=O)(=O)O)cc(S(=O)(=O)O)c23)c1", "outcome": "inactive"}
{"compound": "Nc1nc2[nH]c(=O)cnc2c(=O)[nH]1", "outcome": "inactive"}
{"compound": "O=[N+]([O-])c1ccc(CNc2nc(NCc3cccc(C(F)(F)F)c3)nc3nc[nH]c23)cc1", "outcome": "inactive"}
{"compound": "N[C@@H](Cc1cnc[nH]1)C(=O)O", "outcome": "inactive"}
{"compound": "CC1(C)CCC(NC(=O)[C@@H](N)CCC(=O)O)CC1", "outcome": "inactive"}
{"compound": "C#CC(N)CCC(=O)O", "note": "(stereo not given)", "outcome": "inactive"}
{"compound": "C=CCN1CCc2c(cc(O)c(O)c2Br)[C@@H](c2ccccc2)C1", "outcome": "inactive"}
{"compound": "N=C(N)c1ccc(N)cc1", "outcome": "inactive"}
{"compound": "O=C1C2C=CC=CC2=NC(=S)N1CCN1CCC(=C(c2ccc(F)cc2)c2ccc(F)cc2)CC1", "note": "(stereo not given)", "outcome": "inactive"}
{"compound": "N.N.O=C(O)C1(C(=O)O)CCC1.[Pt+2]", "outcome": "inactive"}
{"compound": "[Li+]", "outcome": "inactive"}
{"compound": "COc1cc2c(CCNC(C)=O)c[nH]c2cc1O", "outcome": "inactive"}
{"compound": "OC1(c2ccc(Cl)cc2)CCN(Cc2c[nH]c3ccccc23)CC1", "outcome": "inactive"}
{"compound": "N=C(N)c1ccccc1", "outcome": "inactive"}
{"compound": "CC(=O)SCC[N+](C)(C)C", "outcome": "inactive"}
{"compound": "COc1cccc(C(=O)NCCN2CCN(c3ccc(Cl)cc3)CC2)c1", "outcome": "inactive"}
{"compound": "OCC1NCC(O)C(O)C1O", "note": "(stereo not given)", "outcome": "inactive"}
{"compound": "C=C/C(C)=C/[C@@]1(C)SC(=O)C(C)=C1O", "outcome": "inactive"}
{"compound": "CCCOC(=O)c1c(-c2ccccc2)nc(CC)c(C(=O)SCC)c1CCC", "outcome": "inactive"}
{"compound": "Oc1ccc(C2CNCc3sccc32)cc1O", "note": "(stereo not given)", "outcome": "inactive"}
{"compound": "Nc1ncnc2c1nc(Sc1ccc(Cl)cc1)n2C1OC2COP(=O)(O)O[C@@H]2[C@@H]1O", "note": "(stereo not given in full)", "outcome": "inactive"}
{"compound": "O=C(O)CCC(C(=O)O)N1C(=O)c2ccccc2C1=O", "note": "(stereo not given)", "outcome": "inactive"}
{"compound": "Nc1ncnc2c1nc(Br)n2C1OC2COP(=O)(O)O[C@@H]2C1O", "note": "(stereo not given in full)", "outcome": "inactive"}
{"compound": "Nc1nc(Nc2ccccc2)nc2c1ncn2[C@@H]1O[C@H](CO)[C@H](O)C1O", "note": "(stereo not given in full)", "outcome": "inactive"}
{"compound": "COc1ccc(NC(=O)/C=C/c2ccc(Cl)cc2)cc1", "outcome": "inactive"}
{"compound": "C=CCn1c(=O)c2c(nc(-c3ccc(S(=O)(=O)O)cc3)n2C)n(C)c1=O", "outcome": "inactive"}
{"compound": "N[C@H](CO)C(=O)O", "outcome": "inactive"}
{"compound": "N#Cc1cc([N+](=O)[O-])c2sc(C(N)=O)[n+]([O-])c2c1", "outcome": "inactive"}
{"assay": "viability rescue of complex I mutant cybrids, primary screen, cell-based, galactose medium, ATP luminescence (AID 1645843;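 active = z-score of at least 1.8 in each of two replicates, scored against plate mean and spread of sample wells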;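 also: positive z means more ATP and so rescue of galactose-driven cybrid death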)", "details": "complex I mutant cybrid cells, 72 h, stronger effect = higher value"}
{"compound": "CCCC(=O)NCCc1c2n(c3ccc(OC)cc13)CCCc1ccccc1-2", "z-score": -0.27}
{"compound": "Cn1ccnc1", "z-score": 0.675}
{"compound": "Nn1nnc2ccccc21", "z-score": 0.305}
{"compound": "CCCn1c(=O)c2[nH]c(-c3ccc(S(=O)(=O)O)cc3)nc2n(CCC)c1=O", "z-score": 0.43}
{"compound": "C[C@H](O)C(=O)C1=Nc2c(nc(N)[nH]c2=O)NC1", "z-score": 0.4}
{"compound": "NC1(C(=O)O)CCc2cc(C(=O)O)ccc21", "note": "(stereo not given)", "z-score": 0.185}
{"compound": "Nc1nc(Cl)nc2c1ncn2[C@@H]1O[C@H](CO)[C@H](O)C1O", "note": "(stereo not given in full)", "z-score": -0.705}
{"compound": "N[C@H](C(=O)O)[C@H](O)C(=O)O", "z-score": 0.175}
{"compound": "C=C1C(=O)O[C@@H]2[C@H]3O[C@]3(C)CCC=C(C)CC[C@@H]12", "z-score": -1.27}
{"compound": "C[C@@H]1C(=O)NC2=Nc3cccc(Cl)c3CN21", "z-score": 0.635}
{"compound": "CCNC(=O)[C@H]1O[C@@H](n2cnc3c(N)nc(NCCc4ccc(CCC(=O)O)cc4)nc32)C(O)[C@H]1O", "note": "(stereo not given in full)", "z-score": 0.485}
{"compound": "Cc1nc(N=Nc2ccc(S(=O)(=O)O)cc2S(=O)(=O)O)c(COP(=O)(O)O)c(C=O)c1O", "z-score": 0.795}
{"compound": "O=C(Nc1cccc(C(=O)Nc2ccc(S(=O)(=O)O)c3cc(S(=O)(=O)O)cc(S(=O)(=O)O)c23)c1)Nc1cccc(C(=O)Nc2ccc(S(=O)(=O)O)c3cc(S(=O)(=O)O)cc(S(=O)(=O)O)c23)c1", "z-score": 0.865}
{"compound": "Nc1nc2[nH]c(=O)cnc2c(=O)[nH]1", "z-score": 0.655}
{"compound": "O=[N+]([O-])c1ccc(CNc2nc(NCc3cccc(C(F)(F)F)c3)nc3nc[nH]c23)cc1", "z-score": -0.05}
{"compound": "N[C@@H](Cc1cnc[nH]1)C(=O)O", "z-score": 0.865}
{"compound": "CC1(C)CCC(NC(=O)[C@@H](N)CCC(=O)O)CC1", "z-score": 0.125}
{"compound": "C#CC(N)CCC(=O)O", "note": "(stereo not given)", "z-score": -0.17}
{"compound": "C=CCN1CCc2c(cc(O)c(O)c2Br)[C@@H](c2ccccc2)C1", "z-score": -1.42}
{"compound": "N=C(N)c1ccc(N)cc1", "z-score": -0.075}
{"compound": "O=C1C2C=CC=CC2=NC(=S)N1CCN1CCC(=C(c2ccc(F)cc2)c2ccc(F)cc2)CC1", "note": "(stereo not given)", "z-score": -0.96}
{"compound": "N.N.O=C(O)C1(C(=O)O)CCC1.[Pt+2]", "z-score": -0.53}
{"compound": "[Li+]", "z-score": -0.05}
{"compound": "COc1cc2c(CCNC(C)=O)c[nH]c2cc1O", "z-score": -0.44}
{"compound": "OC1(c2ccc(Cl)cc2)CCN(Cc2c[nH]c3ccccc23)CC1", "z-score": -0.735}
{"compound": "N=C(N)c1ccccc1", "z-score": 0.605}
{"compound": "CC(=O)SCC[N+](C)(C)C", "z-score": 0.495}
{"compound": "COc1cccc(C(=O)NCCN2CCN(c3ccc(Cl)cc3)CC2)c1", "z-score": -0.845}
{"compound": "OCC1NCC(O)C(O)C1O", "note": "(stereo not given)", "z-score": -0.145}
{"compound": "C=C/C(C)=C/[C@@]1(C)SC(=O)C(C)=C1O", "z-score": 0.66}
{"compound": "CCCOC(=O)c1c(-c2ccccc2)nc(CC)c(C(=O)SCC)c1CCC", "z-score": -1.19}
{"compound": "Oc1ccc(C2CNCc3sccc32)cc1O", "note": "(stereo not given)", "z-score": -1.29}
{"compound": "Nc1ncnc2c1nc(Sc1ccc(Cl)cc1)n2C1OC2COP(=O)(O)O[C@@H]2[C@@H]1O", "note": "(stereo not given in full)", "z-score": 1.15}
{"compound": "O=C(O)CCC(C(=O)O)N1C(=O)c2ccccc2C1=O", "note": "(stereo not given)", "z-score": 0.255}
{"compound": "Nc1ncnc2c1nc(Br)n2C1OC2COP(=O)(O)O[C@@H]2C1O", "note": "(stereo not given in full)", "z-score": 0.735}
{"compound": "Nc1nc(Nc2ccccc2)nc2c1ncn2[C@@H]1O[C@H](CO)[C@H](O)C1O", "note": "(stereo not given in full)", "z-score": 0.02}
{"compound": "COc1ccc(NC(=O)/C=C/c2ccc(Cl)cc2)cc1", "z-score": 0.42}
{"compound": "C=CCn1c(=O)c2c(nc(-c3ccc(S(=O)(=O)O)cc3)n2C)n(C)c1=O", "z-score": 0.335}
{"compound": "N[C@H](CO)C(=O)O", "z-score": 0.31}
{"compound": "N#Cc1cc([N+](=O)[O-])c2sc(C(N)=O)[n+]([O-])c2c1", "z-score": -1.46}
